# Measured values reported in PubChem BioAssay.
# Calls of active or inactive are those of the source.
# Test: resazurin metabolic signal in HepG2 cells – cell-based, resazurin fluorescence, 24 h, PK04 Diversity Set, profiling panel (AID 1172); note: test concentration not given here
# Conditions: HepG2 viability, higher = more signal
row,SMILES,z-score
1,C=CCNC(=O)[C@H]1[C@@H]2C(=O)O[C@@H](c3ccccc3)[C@@H](c3ccccc3)N2[C@@H](c2ccccc2OCCO)[C@]12C(=O)Nc1ccc(C#CCC(C(=O)OC)C(=O)OC)cc12,0.57
2,COCCOC(=O)N1C(=O)[C@@]2(c3cc(C#CCNC(N)=O)ccc31)[C@H](C(=O)Nc1nc3ccccc3s1)[C@H]1C(=O)O[C@H](c3ccccc3)[C@H](c3ccccc3)N1[C@@H]2c1ccc(OCCO)cc1,0.382
3,C=CCOC(=O)[C@H]1[C@@H]2C(=O)O[C@@H](c3ccccc3)[C@@H](c3ccccc3)N2[C@@H](c2ccc(OCCOC(=O)[C@H]3C[C@H]4C(=O)N[C@@H](CCCC[N+](C)(C)C)C(=O)N4[C@H]3c3ccc(O)cc3)cc2)[C@]12C(=O)Nc1ccc(I)cc12,-0.427
4,C=CCOC(=O)[C@H]1[C@@H]2C(=O)O[C@@H](c3ccccc3)[C@@H](c3ccccc3)N2[C@@H](c2ccc(OCCOC(=O)[C@H]3C[C@H]4C(=O)N[C@@H](CCCCN(C)C)C(=O)N4[C@H]3c3ccc(O)cc3)cc2)[C@]12C(=O)Nc1ccc(I)cc12,0.0141
5,C=CCN1C(=O)[C@@]2(CC=C)N=C(c3ccc(OCCCO)cc3)O[C@H]2c2ccccc21,-0.492

# Test: budding yeast growth changes without added modifier – OD600, strain BY4716, 24 h, basal condition, primary screen (AID 1173)
# Conditions: S. cerevisiae BY4716 growth, OD600, 24 h; higher = more signal, called active from +8 up or from −8 down
row,SMILES,z-score
1,COC(=O)[C@@]1(Cc2ccc(F)cc2)[C@H]2c3cc(C(=O)N4CCCC4)n(Cc4ccc(S(C)(=O)=O)cc4)c3C[C@H]2CN1C(=O)c1ccccc1,1.01 (inactive)
2,CO[C@H]1O[C@H](CO)[C@@H](OC(=O)Nc2ccc(C(F)(F)F)cc2)[C@H](OC(=O)Nc2ccc3c(c2)OCO3)[C@@H]1OC(=O)Nc1ccc2c(c1)OCO2,0.867 (inactive)
3,O=C1O[C@@H](c2ccccc2)[C@@H](c2ccccc2)N2[C@@H](c3ccccc3OCCO)[C@]3(C(=O)Nc4ccccc43)[C@@H](C(=O)Nc3nc4ccccc4s3)[C@H]12,0.583 (inactive)
4,Cc1ccc(S[C@]2(C(=O)NCCCN(C)C)CC(=O)N(Cc3cc(C(F)(F)F)cc(C(F)(F)F)c3)[C@@H]2c2ccc(CO)cc2I)cc1,-4.35 (inactive)
5,O=C1c2ccccc2[C@](Cc2ccccc2I)(C(=O)NCC(F)(F)F)[C@H](c2ccc(CO)cc2)N1Cc1ccccc1Cl,-1.32 (inactive)
6,O=C(NCCN1CCOCC1)[C@@H]1c2ccccc2C(=O)N(C2CCCCC2)[C@H]1c1ccc(CO)cc1,0.211 (inactive)
7,CC#CC(=O)Oc1ccccc1C=CC(=O)OCC,-10.4 (active)
8,COC(=O)[C@@]1(CCS(=O)(=O)c2ccccc2)N=C(c2ccc(OCCCO)cc2)O[C@H]1c1ccccc1CN=[N+]=[N-],1.38 (inactive)
9,C=CC1(C(=O)OC)CC=C(C(=O)OC)CC1 (stereo not given),0.489 (inactive)
10,CC(C)C(CO)N1C(=O)[C@@H]2C3C(=O)OCCC/C=C\[C@H]3OC23C=CCN(CCN2CCOCC2)C(=O)[C@@H]13 (stereo not given in full),0.384 (inactive)
11,COc1cc(C(O)C2C=CC3C(=O)NC(=O)C3N2Nc2ccccn2)cc(OC)c1OC (stereo not given),0.979 (inactive)
12,COC(=O)[C@@]1(Cc2ccccc2)[C@H]2c3cc(C(=O)N4CCCC4)n(Cc4ccc(S(C)(=O)=O)cc4)c3C[C@H]2CN1C(=O)c1ccccc1,0.912 (inactive)
13,C=C[C@@H](COC(=O)OC(C)(C)C)N(Cc1ccc(OC)cc1)S(=O)(=O)c1ccc(Br)cc1,0.119 (inactive)
14,COC(=O)[C@H](Cc1ccccc1)N[C@@H](/C=C/C1CC1)[C@H](O)Cc1ccccc1,-2.78 (inactive)
15,O=C1c2ccccc2[C@](Cc2ccccc2I)(C(=O)NCCN2CCOCC2)[C@H](c2ccc(CO)cc2)N1C1CCCCC1,-1.21 (inactive)
16,CCOC(=O)[C@H]1C/C=C/C[C@H](C(=O)OCC)C(=O)O[C@H]2[C@@H](OC)O[C@H](CO)[C@@H](OC(=O)c3c(OC)cccc3OC)[C@@H]2OC1=O,-0.964 (inactive)
17,CCOC(=O)C[C@H]1[C@H](OC(=O)c2ccc(C(=O)c3ccccc3)cc2)[C@@H](NC(=O)c2ccc3ccccc3c2)c2cc(OCCCO)ccc2N1C(=O)Cc1ccc(OC)cc1,-0.291 (inactive)
18,CCC(CC)C(O)C1C=CC2C(=O)NC(=O)C2N1Nc1ccccn1 (stereo not given),0.341 (inactive)

row,SMILES,z-score
1,COc1ccc([Si](C)(C)[C@H]2[C@H](CC(=O)N3Cc4ccccc4C[C@H]3CO)O[C@@]3(C(=O)N(Cc4cccc(N5CCC5=O)c4)c4ccccc43)[C@@H]2C)cc1,0.472 (inactive)
2,OCCCC1=CC(c2cccs2)N(Cc2cc3c(cc2Br)OCO3)CC1 (stereo not given),-2.09 (inactive)
3,CCCCCCc1nc(-c2ccc(OC)nc2)cc2c1[Si](C(C)C)(C(C)C)O[C@H]2c1ccccc1,0.676 (inactive)
4,COc1ccc([Si](C)(C)[C@H]2[C@H](CCO)O[C@@]3(C(=O)N(Cc4ccc(N(C=O)c5ccccc5)cc4)c4ccccc43)[C@@H]2C)cc1,1.83 (inactive)
5,O=C(NCCO)C1=C[C@H](Oc2ccccc2I)[C@@H](O)[C@H](N(Cc2ccco2)C(=O)Cc2ccccc2)C1,-0.279 (inactive)
6,C=C[C@H](C)[C@@H](OC(=O)Nc1ccc(OC)cc1)c1ccc(O)c2ccccc12,-18.2 (active)
7,C=C(COC)/C(=C/C[C@H](OC(C)=O)c1ccc(CO)o1)c1cc(C(=O)OC)ccc1OC,-0.0209 (inactive)
8,COC(=O)[C@@]1(Cc2ccccc2)[C@H]2c3cc(C(=O)N(C)C)n(Cc4ccsc4Br)c3C[C@H]2CN1C(=O)c1ccccc1,1.92 (inactive)
9,COc1ccc([Si](C)(C)[C@@H]2[C@@H](CCO)O[C@]3(C(=O)N(Cc4ccc(N(C=O)c5ccccc5)cc4)c4ccccc43)[C@H]2C)cc1,1.76 (inactive)
10,CN(C)CCCCCCNC(=O)[C@H]1C[C@H]2C(=O)N3CCC[C@H]3C(=O)N2[C@H]1c1ccc(O)cc1,-0.444 (inactive)
11,O=C(CS)NCCCCCCNC(=O)[C@@H]1C[C@@H]2C(=O)NCC(=O)N2[C@@H]1c1cccc(OCCO)c1,-0.419 (inactive)
12,COC(=O)[C@@]1(Cc2ccc(F)cc2)[C@H]2c3cc(C(=O)N(C)C)n(Cc4ccccc4)c3C[C@H]2CN1C(=O)c1ccccc1,1.98 (inactive)
13,C=CCNC(=O)[C@H]1[C@@H]2C(=O)O[C@@H](c3ccccc3)[C@@H](c3ccccc3)N2[C@@H](c2ccccc2OCCO)[C@]12C(=O)Nc1ccc(C#CCC(C(=O)OC)C(=O)OC)cc12,2.25 (inactive)
14,COCCOC(=O)N1C(=O)[C@@]2(c3cc(C#CCNC(N)=O)ccc31)[C@H](C(=O)Nc1nc3ccccc3s1)[C@H]1C(=O)O[C@H](c3ccccc3)[C@H](c3ccccc3)N1[C@@H]2c1ccc(OCCO)cc1,1.83 (inactive)
15,C=CCOC(=O)[C@H]1[C@@H]2C(=O)O[C@@H](c3ccccc3)[C@@H](c3ccccc3)N2[C@@H](c2ccc(OCCOC(=O)[C@H]3C[C@H]4C(=O)N[C@@H](CCCC[N+](C)(C)C)C(=O)N4[C@H]3c3ccc(O)cc3)cc2)[C@]12C(=O)Nc1ccc(I)cc12,-0.154 (inactive)
16,C=CCOC(=O)[C@H]1[C@@H]2C(=O)O[C@@H](c3ccccc3)[C@@H](c3ccccc3)N2[C@@H](c2ccc(OCCOC(=O)[C@H]3C[C@H]4C(=O)N[C@@H](CCCCN(C)C)C(=O)N4[C@H]3c3ccc(O)cc3)cc2)[C@]12C(=O)Nc1ccc(I)cc12,-0.526 (inactive)
17,C=CCN1C(=O)[C@@]2(CC=C)N=C(c3ccc(OCCCO)cc3)O[C@H]2c2ccccc21,-2.87 (inactive)
